Results taken from PubChem BioAssay AID1159580 (chemical genetic matrix, 2015).
Screen size: about 5,500 compounds; about 2,000 (36%) were called active. Roughly 18% stayed inconclusive and do not appear here. No stated cut-off is given here; in the data, active means normalized growth mostly below about 0.91 (no sharp cut-off); inconclusive means no clear call, values can overlap the other calls; inactive means mostly above about 0.92. The list shows a part of the results.

Experiment: chemical genetic growth profiling, strain panel (AID 1159580);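 further: tested at 20 µM; growth read once vehicle control cultures reached saturation at 30 °C; 1 = growth at the plate median or of vehicle wells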
Details: growth OD

Measured: normalized growth

C=CCCCCCCCCCCCC(O)CC(O)CO (centres undefined)
inactive: S. cerevisiae deletion strains, locus YJR043C, strain POL32, stronger effect = lower value 0.952 | S. cerevisiae deletion strains, locus YJR075W, strain HOC1, stronger effect = lower value 0.896 | S. cerevisiae deletion strains, locus YKL068W, stronger effect = lower value 0.995 | S. cerevisiae deletion strains, locus YKL085W, strain MDH1 (second series), stronger effect = lower value 0.96 | S. cerevisiae deletion strains, locus YKL085W, strain MDH1, stronger effect = lower value 0.96 | S. cerevisiae deletion strains, locus YKL160W, strain elf1, stronger effect = lower value 0.989 | S. cerevisiae deletion strains, locus YKL190W, strain CNB1, stronger effect = lower value 0.947 | S. cerevisiae deletion strains, locus YKR026C, strain gcn3, stronger effect = lower value 0.988 | S. cerevisiae deletion strains, locus YKR091W, strain srl3, stronger effect = lower value 0.995 | S. cerevisiae deletion strains, locus YLL001W, strain dnm1, stronger effect = lower value 0.976 | S. cerevisiae deletion strains, locus YLL026W, stronger effect = lower value 0.997 | S. cerevisiae deletion strains, locus YLL041C, strain sdh2, stronger effect = lower value 0.998 | S. cerevisiae deletion strains, locus YLR027C, strain aat2, stronger effect = lower value 0.999 | S. cerevisiae deletion strains, locus YLR039C, strain RIC1, stronger effect = lower value 0.996 | S. cerevisiae deletion strains, locus YLR058C, strain SHM2, stronger effect = lower value 0.944 | S. cerevisiae deletion strains, locus YLR102C, strain apc9, stronger effect = lower value 0.99 | S. cerevisiae deletion strains, locus YLR221C, strain rsa3, stronger effect = lower value 0.998 | S. cerevisiae deletion strains, locus YLR258W, strain gsy2, stronger effect = lower value 1.01 | S. cerevisiae deletion strains, locus YLR262C, strain YPT6 (second series), stronger effect = lower value 1.01 | S. cerevisiae deletion strains, locus YLR262C, strain YPT6, stronger effect = lower value 0.959 | S. cerevisiae deletion strains, locus YLR268W, strain sec22, stronger effect = lower value 0.971 | S. cerevisiae deletion strains, locus YLR320W, strain mms22, stronger effect = lower value 0.985 | S. cerevisiae deletion strains, locus YLR342W, strain FKS1, stronger effect = lower value 1 | S. cerevisiae deletion strains, locus YLR357W, strain rsc2, stronger effect = lower value 0.975 | S. cerevisiae deletion strains, locus YLR370C, strain arc18, stronger effect = lower value 0.993 | S. cerevisiae deletion strains, locus YLR371W, strain rom2, stronger effect = lower value 0.952 | S. cerevisiae deletion strains, locus YLR384C, strain iki3, stronger effect = lower value 0.997 | S. cerevisiae deletion strains, locus YML016C, strain PPZ1, stronger effect = lower value 0.988 | S. cerevisiae deletion strains, locus YML120C, strain ndi1, stronger effect = lower value 0.995 | S. cerevisiae deletion strains, locus YML124C, strain tub3, stronger effect = lower value 0.991 | S. cerevisiae deletion strains, locus YMR058W, strain fet3, stronger effect = lower value 1.01 | S. cerevisiae deletion strains, locus YMR078C, strain ctf18, stronger effect = lower value 0.964 | S. cerevisiae deletion strains, locus YMR125W, strain sto1, stronger effect = lower value 0.979 | S. cerevisiae deletion strains, locus YMR129W, stronger effect = lower value 0.988 | S. cerevisiae deletion strains, locus YMR205C, strain PFK2, stronger effect = lower value 0.974 | S. cerevisiae deletion strains, locus YMR231W, strain pep5, stronger effect = lower value 0.995 | S. cerevisiae deletion strains, locus YMR263W, strain SAP30, stronger effect = lower value 0.955 | S. cerevisiae deletion strains, locus YMR307W, strain GAS1, stronger effect = lower value 0.792 | S. cerevisiae deletion strains, locus YNL067W, strain RPL9B, stronger effect = lower value 0.903 | S. cerevisiae deletion strains, locus YNL071W, strain lat1, stronger effect = lower value 0.989 | S. cerevisiae deletion strains, locus YNL128W, strain TEP1, stronger effect = lower value 0.924 | S. cerevisiae deletion strains, locus YNL153C, strain GIM3, stronger effect = lower value 0.979 | S. cerevisiae deletion strains, locus YNL209W, strain ssb2, stronger effect = lower value 1 | S. cerevisiae deletion strains, locus YNL248C, strain rpa49, stronger effect = lower value 0.993 | S. cerevisiae deletion strains, locus YNL250W, strain rad50, stronger effect = lower value 0.939 | S. cerevisiae deletion strains, locus YNL271C, strain bni1, stronger effect = lower value 0.953 | S. cerevisiae deletion strains, locus YNL322C, strain KRE1 (second series), stronger effect = lower value 0.981 | S. cerevisiae deletion strains, locus YNL322C, strain KRE1, stronger effect = lower value 0.979 | S. cerevisiae deletion strains, locus YNR049C, strain mso1, stronger effect = lower value 0.995 | S. cerevisiae deletion strains, locus YNR052C, strain pop2, stronger effect = lower value 0.946 | S. cerevisiae deletion strains, locus YOL006C, strain TOP1, stronger effect = lower value 0.808 | S. cerevisiae deletion strains, locus YOL012C, strain htz1 1.72 | S. cerevisiae deletion strains, locus YOR001W, strain rrp6, stronger effect = lower value 0.998 | S. cerevisiae deletion strains, locus YOR069W, strain VPS5, stronger effect = lower value 0.978 | S. cerevisiae deletion strains, locus YOR070C, strain gyp1, stronger effect = lower value 0.992 | S. cerevisiae deletion strains, locus YOR080W, strain dia2, stronger effect = lower value 0.998 | S. cerevisiae deletion strains, locus YOR083W, strain WHI5, stronger effect = lower value 0.965 | S. cerevisiae deletion strains, locus YOR106W, strain vam3, stronger effect = lower value 1.02 | S. cerevisiae deletion strains, locus YOR136W, strain idh2, stronger effect = lower value 0.935 | S. cerevisiae deletion strains, locus YOR144C, strain elg1, stronger effect = lower value 0.982 | S. cerevisiae deletion strains, locus YOR265W, strain rbl2, stronger effect = lower value 1 | S. cerevisiae deletion strains, locus YOR270C, strain vph1, stronger effect = lower value 1.01 | S. cerevisiae deletion strains, locus YOR290C, strain snf2, stronger effect = lower value 0.93 | S. cerevisiae deletion strains, locus YOR316C, strain cot1, stronger effect = lower value 0.977 | S. cerevisiae deletion strains, locus YPL051W, strain arl3, stronger effect = lower value 0.999 | S. cerevisiae deletion strains, locus YPL055C, strain LGE1, stronger effect = lower value 0.843 | S. cerevisiae deletion strains, locus YPL078C, strain atp4, stronger effect = lower value 0.986 | S. cerevisiae deletion strains, locus YPL106C, strain sse1, stronger effect = lower value 1.01 | S. cerevisiae deletion strains, locus YPL240C, strain hsp82, stronger effect = lower value 1 | S. cerevisiae deletion strains, locus YPL241C, strain CIN2, stronger effect = lower value 0.987 | S. cerevisiae deletion strains, locus YPR119W, strain clb2, stronger effect = lower value 0.989 | S. cerevisiae deletion strains, locus YPR141C, strain kar3, stronger effect = lower value 1 | S. cerevisiae deletion strains, locus YPR163C, strain tif3, stronger effect = lower value 0.95 | S. cerevisiae deletion strains, locus YPR167C, strain met16, stronger effect = lower value 0.964 | S. cerevisiae deletion strains, strain wtn01, stronger effect = lower value 0.904
active: S. cerevisiae deletion strains, locus YKL009W, strain mrt4, stronger effect = lower value 0.852 | S. cerevisiae deletion strains, locus YKR001C, strain vps1, stronger effect = lower value 0.839 | S. cerevisiae deletion strains, locus YLR330W, strain CHS5, stronger effect = lower value 0.917 | S. cerevisiae deletion strains, locus YLR342W, strain FKS1 (second series), stronger effect = lower value 0.756 | S. cerevisiae deletion strains, locus YLR418C, strain cdc73, stronger effect = lower value 0.759 | S. cerevisiae deletion strains, locus YML032C, strain rad52, stronger effect = lower value 0.869 | S. cerevisiae deletion strains, locus YMR223W, strain ubp8, stronger effect = lower value 0.858 | S. cerevisiae deletion strains, locus YNL233W, strain BNI4, stronger effect = lower value 0.834 | S. cerevisiae deletion strains, locus YNL298W, strain CLA4, stronger effect = lower value 0.907 | S. cerevisiae deletion strains, locus YNL307C, strain MCK1, stronger effect = lower value 0.499 | S. cerevisiae deletion strains, locus YOL147C, strain pex11, stronger effect = lower value 0.778 | S. cerevisiae deletion strains, locus YOR061W, strain CKA2, stronger effect = lower value 0.635 | S. cerevisiae deletion strains, locus YOR184W, strain ser1, stronger effect = lower value 0.719 | S. cerevisiae strains, strain wild type, stronger effect = lower value 0.861
